Here are results for seven compounds from PubChem BioAssay.

The assay in a line: JC-1 mitochondrial signal, unstimulated MM1S myeloma – cell-based, JC-1 fluorescence, 24 h, 100 nL compound, profiling panel (AID 1170). Also: test concentration not given here. As to conditions: MM1S mitochondrial potential, higher = more signal.
For `COCCCNC(=O)[C@@]1(Sc2ccc(C)cc2)CC(=O)N(C2Cc3ccccc3C2)[C@@H]1c1ccc(CO)cc1`, the z-score was -1.59.

`CS(=O)(=O)CCOC(=O)C1=CC(c2ccc(CO)cc2)=CC(C2CC2)N(Cc2sc3ccccc3c2Cl)C=C1C(=O)OCCS(C)(=O)=O` (configuration not stated) gave a z-score of -1.87.

Consider `C=CCOC(=O)[C@@H]1[C@H]2C(=O)O[C@H](c3ccccc3)[C@H](c3ccccc3)N2[C@H](c2ccc(OCCOC(=O)[C@@H]3C[C@@H]4C(=O)N[C@@H](CCCC[N+](C)(C)C)C(=O)N4[C@@H]3c3ccc(O)cc3)cc2)[C@@]12C(=O)Nc1ccc(I)cc12`, for which the z-score is -1.1.

Turning to `OCCCC1=CC(c2ccc(CN3CCCC3)cc2)N(Cc2cc3c(cc2Br)OCO3)CC1` (configuration not stated), the z-score was 0.0254.

`CC(c1ccccc1)C(O)C1C=CC2C(=O)N(C)C(=O)C2N1Nc1ccccc1` (configuration not stated) gave a z-score of -0.527.

`CC(C)N1C(=O)C[C@@](C(=O)O)(c2ccc([N+](=O)[O-])cc2)[C@H]1c1ccc(CO)cc1` registered a z-score of 0.435.

With `CCCC#C[Si](O[C@H](CC)c1cn([C@H](C)c2ccccc2)nn1)(C(C)C)C(C)C`, the z-score is -0.0359.
